# Results published in PubChem BioAssay AID1159580 (chemical genetic matrix, 2015).
# The whole screen tested about 5,500 compounds, of which about 2,000 (36%) were called active. Roughly 18% stayed inconclusive and do not appear here. The list shows a part of the results. Unmarked numbers belong to inactive results. Cut-off read from the data, not from the text of the source: active = normalized growth mostly below about 0.91 (no sharp cut-off); inconclusive = no clear call, values can overlap the other calls; inactive = mostly above about 0.92.
# Assay: chemical genetic growth profiling, strain panel (AID 1159580);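 note: tested at 20 µM; growth read once vehicle control cultures reached saturation at 30 °C; 1 = growth at the plate median or of vehicle wells; lower values mean less growth of the strain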
# Conditions: S. cerevisiae deletion strains, growth OD
# [1] = locus YAR019C, strain CDC15, stronger effect = lower value
# [2] = locus YBL105C, strain PKC1, stronger effect = lower value
# [3] = locus YBR135W, strain CKS1, stronger effect = lower value
# [4] = locus YBR136W, strain MEC1, stronger effect = lower value
# [5] = locus YBR160W, strain CDC28, stronger effect = lower value
# [6] = locus YDL017W, strain CDC7, stronger effect = lower value
# [7] = locus YDL028C, strain MPS1, stronger effect = lower value
# [8] = locus YDL101C, strain DUN1, stronger effect = lower value
# [9] = locus YDL108W, strain KIN28, stronger effect = lower value
# [10] = locus YDL132W, strain cdc53, stronger effect = lower value
# [11] = locus YDL214C, strain PRR2, stronger effect = lower value
# [12] = locus YDR052C, strain DBF4, stronger effect = lower value
# [13] = locus YDR054C, strain cdc34, stronger effect = lower value
# [14] = locus YDR226W, strain ADK1, stronger effect = lower value
# [15] = locus YDR477W, strain SNF1, stronger effect = lower value
# [16] = locus YER123W, strain YCK3, stronger effect = lower value
# [17] = locus YER133W, strain GLC7, stronger effect = lower value
# [18] = locus YFL009W, strain cdc4, stronger effect = lower value
# [19] = locus YFL029C, strain CAK1, stronger effect = lower value
# [20] = locus YFR003C, strain YPI1, stronger effect = lower value
# [21] = locus YFR019W, strain FAB1, stronger effect = lower value
# [22] = locus YFR028C, strain CDC14, stronger effect = lower value
# [23] = locus YGR040W, strain KSS1, stronger effect = lower value
# [24] = locus YGR052W, strain FMP48, stronger effect = lower value
# [25] = locus YGR092W, strain DBF2, stronger effect = lower value
# [26] = locus YHR030C, strain SLT2, stronger effect = lower value
# [27] = locus YHR079C, strain IRE1, stronger effect = lower value
# [28] = locus YHR082C, strain KSP1, stronger effect = lower value
# [29] = locus YHR205W, strain SCH9, stronger effect = lower value
# [30] = locus YIL147C, strain SLN1, stronger effect = lower value
# [31] = locus YJL095W, strain BCK1, stronger effect = lower value
# [32] = locus YJL128C, strain PBS2, stronger effect = lower value
# [33] = locus YJL157C, strain FAR1, stronger effect = lower value
# [34] = locus YJR016C, strain ILV3, stronger effect = lower value
# [35] = locus YJR066W, strain TOR1 (second series), stronger effect = lower value
# [36] = locus YJR066W, strain TOR1, stronger effect = lower value
# [37] = locus YKL048C, strain ELM1, stronger effect = lower value
# [38] = locus YKL067W, strain YNK1, stronger effect = lower value
# [39] = locus YKL101W, strain HSL1, stronger effect = lower value
# [40] = locus YKL193C, strain SDS22, stronger effect = lower value
# [41] = locus YKL203C, strain TOR2, stronger effect = lower value
# [42] = locus YLR113W, strain HOG1, stronger effect = lower value
# [43] = locus YLR133W, strain CKI1, stronger effect = lower value
# [44] = locus YLR403W, strain SFP1, stronger effect = lower value
# [45] = locus YML070W, strain DAK1, stronger effect = lower value
# [46] = locus YMR001C, strain CDC5, stronger effect = lower value
# [47] = locus YMR205C, strain PFK2 (second series), stronger effect = lower value
# [48] = locus YMR277W, strain FCP1, stronger effect = lower value
# [49] = locus YNL006W, strain LST8, stronger effect = lower value
# [50] = locus YNL020C, strain ARK1, stronger effect = lower value
# [51] = locus YNL161W, strain CBK1, stronger effect = lower value
# [52] = locus YNL183C, strain NPR1, stronger effect = lower value
# [53] = locus YNL207W, strain RIO2, stronger effect = lower value
# [54] = locus YNL222W, strain SSU72, stronger effect = lower value
# [55] = locus YNL307C, strain MCK1 (second series), stronger effect = lower value
# [56] = locus YOL078W, strain AVO1, stronger effect = lower value
# [57] = locus YOL136C, strain PFK27, stronger effect = lower value
# [58] = locus YOR061W, strain CKA2, stronger effect = lower value
# [59] = locus YOR119C, strain RIO1, stronger effect = lower value
# [60] = locus YOR231W, strain MKK1, stronger effect = lower value
# [61] = locus YOR329C, strain SCD5, stronger effect = lower value
# [62] = locus YPL031C, strain PHO85, stronger effect = lower value
# [63] = locus YPL153C, strain RAD53, stronger effect = lower value
# [64] = locus YPL204W, strain HRR25, stronger effect = lower value
# [65] = locus YPL209C, strain IPL1, stronger effect = lower value
# [66] = locus YPL256C, strain CLN2, stronger effect = lower value
# [67] = locus YPR025C, strain CCL1, stronger effect = lower value
# [68] = locus YPR106W, strain ISR1, stronger effect = lower value
# [69] = locus YPR111W, strain DBF20, stronger effect = lower value
# [70] = strain NNK1, stronger effect = lower value
# [71] = strain TSCII, stronger effect = lower value
smiles,measurement,setting,value
CC(C)(C)NC(=S)N/N=C\c1cc(Br)c(O)c(Br)c1,normalized growth,[1],0.966
same,normalized growth,[2],0.969
same,normalized growth,[3],0.962
same,normalized growth,[4],0.965
same,normalized growth,[5],0.967
same,normalized growth,[6],0.966
same,normalized growth,[7],0.967
same,normalized growth,[8],0.959
same,normalized growth,[9],0.971
same,normalized growth,[10],0.955
same,normalized growth,[11],0.944
same,normalized growth,[12],0.971
same,normalized growth,[13],0.957
same,normalized growth,[14],0.946
same,normalized growth,[15],0.917
same,normalized growth,[16],0.917
same,normalized growth,[17],0.944
same,normalized growth,[18],0.962
same,normalized growth,[19],0.958
same,normalized growth,[20],0.971
same,normalized growth,[21],0.929
same,normalized growth,[22],0.952
same,normalized growth,[23],0.919
same,normalized growth,[24],0.968
same,normalized growth,[25],0.947
same,normalized growth,[26],0.768 (active)
same,normalized growth,[27],0.926
same,normalized growth,[28],0.922
same,normalized growth,[29],0.938
same,normalized growth,[30],0.971
same,normalized growth,[31],0.875
same,normalized growth,[32],0.976
same,normalized growth,[33],0.957
same,normalized growth,[34],0.955
same,normalized growth,[35],0.932
same,normalized growth,[36],0.864
same,normalized growth,[37],0.951
same,normalized growth,[38],0.945
same,normalized growth,[39],0.927
same,normalized growth,[40],0.959
same,normalized growth,[41],0.897
same,normalized growth,[42],0.896
same,normalized growth,[43],0.928
same,normalized growth,[44],0.92
same,normalized growth,[45],0.959
same,normalized growth,[46],0.965
same,normalized growth,[47],0.949
same,normalized growth,[48],0.97
same,normalized growth,[49],0.965
same,normalized growth,[50],0.929
same,normalized growth,[51],0.969
same,normalized growth,[52],0.87
same,normalized growth,[53],0.964
same,normalized growth,[54],0.963
same,normalized growth,[55],0.898
same,normalized growth,[56],0.961
same,normalized growth,[57],0.938
same,normalized growth,[58],0.921
same,normalized growth,[59],0.932
same,normalized growth,[60],0.956
same,normalized growth,[61],0.969
same,normalized growth,[62],0.92
same,normalized growth,[63],0.953
same,normalized growth,[64],0.904
same,normalized growth,[65],0.966
same,normalized growth,[66],0.902
same,normalized growth,[67],0.966
same,normalized growth,[68],0.957
same,normalized growth,[69],0.955
same,normalized growth,[70],0.959
same,normalized growth,[71],0.965
Cc1cc(Br)c(O)c(/C=N\NC(=S)NC(C)(C)C)c1,normalized growth,[1],0.98
same,normalized growth,[2],0.987
same,normalized growth,[3],0.971
same,normalized growth,[4],0.981
same,normalized growth,[5],0.978
same,normalized growth,[6],0.972
same,normalized growth,[7],0.972
same,normalized growth,[8],0.993
same,normalized growth,[9],0.969
same,normalized growth,[10],0.984
same,normalized growth,[11],0.922
same,normalized growth,[12],0.982
same,normalized growth,[13],0.98
same,normalized growth,[14],0.965
same,normalized growth,[15],0.91
same,normalized growth,[16],0.894
same,normalized growth,[17],0.879
same,normalized growth,[18],0.981
same,normalized growth,[19],0.973
same,normalized growth,[20],0.976
same,normalized growth,[21],0.959
same,normalized growth,[22],0.975
same,normalized growth,[23],0.893
same,normalized growth,[24],0.883
same,normalized growth,[25],0.823
same,normalized growth,[26],0.752 (active)
same,normalized growth,[27],0.872
same,normalized growth,[28],0.97
same,normalized growth,[29],0.942
same,normalized growth,[30],0.981
same,normalized growth,[31],0.875
same,normalized growth,[32],0.952
same,normalized growth,[33],0.911
same,normalized growth,[34],0.99
same,normalized growth,[35],0.839
same,normalized growth,[36],0.899
same,normalized growth,[37],0.973
same,normalized growth,[38],0.934
same,normalized growth,[39],0.914
same,normalized growth,[40],0.98
same,normalized growth,[41],0.914
same,normalized growth,[42],0.782 (active)
same,normalized growth,[43],0.917
same,normalized growth,[44],0.857
same,normalized growth,[45],0.917
same,normalized growth,[46],0.975
same,normalized growth,[47],0.944
same,normalized growth,[48],0.98
same,normalized growth,[49],0.98
same,normalized growth,[50],0.903
same,normalized growth,[51],0.975
same,normalized growth,[52],0.848
same,normalized growth,[53],0.976
same,normalized growth,[54],0.988
same,normalized growth,[55],0.893
same,normalized growth,[56],0.982
same,normalized growth,[57],0.947
same,normalized growth,[58],0.91
same,normalized growth,[59],0.967
same,normalized growth,[60],0.874
same,normalized growth,[61],0.988
same,normalized growth,[62],0.876
same,normalized growth,[63],0.906
same,normalized growth,[64],0.884
same,normalized growth,[65],0.981
same,normalized growth,[66],0.838 (active)
same,normalized growth,[67],0.975
same,normalized growth,[68],0.987
same,normalized growth,[69],0.985
same,normalized growth,[70],0.982
same,normalized growth,[71],0.984
CNC(=S)N/N=C\c1cc(Br)cc(Br)c1O,normalized growth,"locus YAL013W, strain DEP1, stronger effect = lower value",0.794 (active)
same,normalized growth,"locus YBR229C, strain ROT2, stronger effect = lower value",0.919 (active)
same,normalized growth,"locus YCL061C, strain MRC1, stronger effect = lower value",0.861 (active)
same,normalized growth,[8],0.912
same,normalized growth,"locus YDL134C, strain PPH21, stronger effect = lower value",0.537 (active)
same,normalized growth,"locus YDR150W, strain NUM1, stronger effect = lower value",0.755 (active)
same,normalized growth,"locus YEL061C, strain CIN8, stronger effect = lower value",0.463 (active)
same,normalized growth,"locus YGR078C, strain PAC10, stronger effect = lower value",0.912 (active)
same,normalized growth,"locus YGR229C, strain SMI1, stronger effect = lower value",0.813 (active)
same,normalized growth,[26],0.237 (active)
same,normalized growth,"locus YHR087W, strain rtc3, stronger effect = lower value",0.944
same,normalized growth,"locus YJR043C, strain POL32, stronger effect = lower value",0.814 (active)
same,normalized growth,"locus YJR075W, strain HOC1, stronger effect = lower value",0.847 (active)
same,normalized growth,"locus YKL190W, strain CNB1, stronger effect = lower value",0.36 (active)
same,normalized growth,"locus YLR039C, strain RIC1, stronger effect = lower value",0.155 (active)
same,normalized growth,"locus YLR058C, strain SHM2 (second series), stronger effect = lower value",1
same,normalized growth,"locus YLR085C, strain ARP6, stronger effect = lower value",0.139 (active)
same,normalized growth,"locus YLR262C, strain YPT6, stronger effect = lower value",0.15 (active)
same,normalized growth,"locus YML094W, strain GIM5, stronger effect = lower value",0.586 (active)
same,normalized growth,"locus YMR219W, strain ESC1, stronger effect = lower value",0.956
same,normalized growth,"locus YMR263W, strain SAP30, stronger effect = lower value",0.743 (active)
same,normalized growth,"locus YMR307W, strain GAS1, stronger effect = lower value",0.252 (active)
same,normalized growth,"locus YNL153C, strain GIM3, stronger effect = lower value",0.875 (active)
same,normalized growth,"locus YNL298W, strain CLA4 (second series), stronger effect = lower value",0.311 (active)
same,normalized growth,"locus YNL322C, strain KRE1, stronger effect = lower value",0.817 (active)
same,normalized growth,"locus YNR030W, strain Alg12, stronger effect = lower value",0.274 (active)
same,normalized growth,"locus YPL055C, strain LGE1, stronger effect = lower value",0.485 (active)
same,normalized growth,"locus YPL241C, strain CIN2, stronger effect = lower value",0.522 (active)
same,normalized growth,"locus YPR135W, strain CTF4, stronger effect = lower value",0.334 (active)
